Test system: Plasmodium falciparum NF54
Assay: growth inhibition relative to untreated control; higher = more inhibition
Conditions: 72 h
Outline: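 Ring-stage P. falciparum NF54 parasites at 1% hematocrit and 1% parasitemia were dispensed at 100 μL/well into dark 96-well half-area plates and given a single dose of test compound at 5 μM or 1 μM for 72 h at 37 °C. Incubation took place in minimal RPMI, either alone or supplemented with the chorismate end-products folate (2.2 μM), pABA (7.3 μM), pHBA (7.3 μM), tyrosine (111 μM), phenylalanine (90 μM) and tryptophan. Growth inhibition was determined with SYBR Green relative to untreated wells, using uninfected erythrocytes for background.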

[1] = 1 µM, MM + chorismate end-products (CM screening medium)
[2] = 5 µM, MM + chorismate end-products (CM screening medium)

Row | Structure (SMILES) | growth inhibition [1] [%] | growth inhibition (1 µM, minimal medium (MM)) [%] | growth inhibition [2] [%] | growth inhibition (5 µM, minimal medium (MM)) [%]
1 | O=C(C1CCCCC1)N1CC(=O)N2CCc3ccccc3C2C1 (stereo not drawn) | < 0 | 15.5 | 0.306 | < 0
2 | CCOc1ccc(-c2nc(NC(=O)CS(=O)(=O)c3ccccc3)sc2C)cc1 | 96.4 | 95.3 | 95.3 | 92.6
3 | Cc1ccc2oc(-c3cc(NC(=O)Cc4ccccc4)ccc3Cl)nc2c1 | < 0 | 6.84 | 26.4 | < 0
4 | N=C(N)c1ccc(OCCCCCOc2ccc(C(=N)N)cc2)cc1 | 98.6 | 96.8 | 99.4 | 94
5 | O[C@@H](c1cc(C(F)(F)F)nc2c(C(F)(F)F)cccc12)[C@H]1CCCCN1 | 94.5 | 94.9 | 91.5 | 85.5
6 | O=C(NCCc1ccn(-c2ccccc2)n1)C1CCCCC1 | 13.1 | 20.1 | < 0 | 3.27
7 | COC(=O)C1=C(C)NC(C)=C(C(=O)OC(C)C)C1c1cccc2nonc12 (stereo not drawn) | 42 | 24.4 | 28.3 | 18.7
8 | N#Cc1ccc(-c2cnc(N)c(-c3ccc(C(N)=O)cc3)n2)cc1 | 99.3 | > 100 | > 100 | 89.9
9 | O=C(Nc1nnc(-c2ccc(Cl)cc2)o1)c1cccc(C(F)(F)F)c1 | 11.8 | 33 | 42.7 | < 0
10 | COc1cccc(-c2nc3c(N4CCCC4)cccc3n2CC2CCCN2)n1 (stereo not drawn) | 79.8 | 71.2 | 96.1 | 89.8
11 | Cc1ccc2cc(C3NC(=O)c4ccccc4N3)c(Cl)nc2c1 (stereo not drawn) | 86 | 82.6 | 95.2 | 88.5
12 | COC(=O)c1ccc(F)cc1NS(=O)(=O)c1cccc(-c2cnn(Cc3ccccc3)c2)c1 | 33.2 | 37.7 | 9.57 | < 0
